Measured values as given in PubChem BioAssay (NCATS).
Several values for one entry are separate records, joined by “and”; a condition that tells them apart may be missing. Equal values may be shown once. Results filed as inconclusive are left out. Activity calls are given as the source filed them. Unless noted, calls come from the whole dose curve; as a rule, active = well fitted curve in the direction sought with a large enough effect; inconclusive = small, poorly fitted or top-dose-only effect, or another doubt; inactive = no such curve, though single readings can be large; an effect the other way counts as inactive or inconclusive.

How the values were obtained:
[1] = Cell Viability - Jurkat (AID 426;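 active = dose-dependent loss of cell ATP signal giving a full or clear fitted curve, ranked by lower potency value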;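 note: potency is the fitted concentration of half-maximal effect; cells exposed to compound for 40 hours at 37 °C before ATP read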); conditions: qHTS
Method in brief: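 Seed 5000 Jurkat E6-1 cells/well; add compound; incubate 40 hr at 37 °C; add CellTiter-Glo; wait 20 min at room temperature; read luminescence. Fit concentration-response with Hill equation for AC50.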

[2] = Cell Viability - Hek293 (AID 427;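 active = compounds whose dose-response curve shows a full or clear partial loss of cell viability, called from curve shape rather than a numeric limit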;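 note: potency is the fitted concentration of half-maximal effect; cells exposed to compound for 40 hours at 37 °C before reading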); conditions: qHTS
Method in brief: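 qHTS, human embryonic kidney (adenovirus-transformed) cells; 40 hr cpd, 37 °C; CellTiter-Glo ATP luminescence. Norm: DMSO = 0, 100 uM tamoxifen = 100% inhibition. Hill-fit AC50.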

[3] = Cell Viability - N2a (AID 540); conditions: N2a mouse neuroblastoma cell viability; at 92.2 µM (top of the series);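 note: cells exposed to compound for 40 h at 37 °C; plate controls were DMSO alone for no effect and tamoxifen control for full effect; nearly all actives have a fitted effect of over 45% in size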
Method in brief: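 First, 1500 N2a cells per well incubate 5 hr at 37 °C; next, compounds are added and incubated 40 hr at 37 °C; finally CellTiter-Glo is added and luminescence read after 20 min, with AC50 derived by Hill modeling.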

[4] = Cell Viability - H-4-II-E (AID 543); conditions: H-4-II-E rat hepatoma viability; series mostly up to 92.2 µM;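 note: cells exposed to compound for 40 hours; % is set by controls: 0 for no effect and ±100 for the full control effect; nearly all actives have a fitted effect of over 35% in size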
Method in brief: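 Here, cytotoxicity is measured in the rat hepatoma line H-4-II-E as loss of intracellular ATP after 40 hr compound treatment, detected by luciferase luminescence.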

[5] = Cellular Toxicity (caspase-3) HepG2 (AID 654); conditions: HepG2 caspase-3 activation, luminescence, 0% = DMSO only, 100% = tamoxifen; series mostly up to 92.2 µM;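 note: cells exposed to compound for 16 hours before reading; 0% = DMSO alone and 100% = caspase signal from 100 µM tamoxifen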
Method in brief: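 qHTS, HepG2, 1500 cells/well, complete medium; cpd 16 h 37 °C; Caspase-Glo 3/7, 20 min RT; lum. Norm: DMSO vs 100 uM tamoxifen; AC50 Hill fit.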

[6] = Cellular Toxicity (caspase-3) Hek293 (AID 664); conditions: HEK293 caspase-3 activation, DMSO = 0%, 100 µM tamoxifen = 100%; series mostly up to 92.2 µM;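 note: cells exposed to compound for 16 h at 37 °C before readout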
Method in brief: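 Activation of caspase-3/7 is measured as increased luminescence from cleaved peptide-aminoluciferin substrate in HEK293 cells treated 16 hours at 37 °C. AC50 values come from Hill-equation fits of concentration-response data.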

[7] = Cellular Toxicity (caspase-3) NIH 3T3 (AID 666); conditions: NIH 3T3 caspase-3 activation, apoptosis/toxicity, 0% DMSO, 100% is 100 µM tamoxifen; series mostly up to 92.2 µM;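 note: caspase signal read after 16 h compound exposure; 0% = DMSO basal and 100% = 100 µM tamoxifen stimulation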
Method in brief: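 Concentration-response qHTS in NIH 3T3 mouse fibroblasts scores caspase-3/7 activation as rising luminescence after 16 hr compound exposure. Signals are scaled between DMSO-only and 100 uM tamoxifen.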

[8] = MultiTox-Fluor Cytotoxicity Assay - LYMP1-001 - Dead Cells (AID 946); conditions: LYMP1-001 lymphoblastoid cells, dead-cell protease fluorescence; series mostly up to 92.2 µM
Method in brief: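 Seed 2500 LYMP1-001 cells/well, incubate 5 hr at 37 C; add compound, 16 hr at 37 C; add MultiTox-Fluor reagent, 60 min RT; read dead-cell fluorescence Ex/Em=485/520. Normalize to DMSO and 15 uM tetraoctylammonium bromide.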

[9] = Cell Viability - LYMP1-002 - Assay at 16 hr (AID 948); conditions: LYMP1-002 lymphoblastoid cell viability; series mostly up to 92.2 µM;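 note: 0% = DMSO alone and full effect = 92 µM tetraoctylammonium bromide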
Method in brief: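 Seed 2500 LYMP1-002 cells per well in complete medium and hold 5 hr at 37 C. Add compound across a concentration series and incubate 16 hr at 37 C. Add CellTiter-Glo, wait 30 min at room temperature, read luminescence.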

[10] = MultiTox-Fluor Cytotoxicity Assay - LYMP1-002 - Live Cells (AID 955); conditions: LYMP1-002 lymphoblastoid live-cell protease fluorescence viability; series mostly up to 46.1 µM; note: % is set by controls: 0 for no effect and ±100 for the full control effect
Method in brief: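 Cytotoxicity in the human lymphoblastoid line LYMP1-002 is measured as loss of live-cell protease activity after 16 h treatment in complete culture medium. AC50 is derived from Hill-equation fits of qHTS concentration-response data.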

[11] = MultiTox-Fluor Cytotoxicity Assay - LYMP1-003 - Dead Cells (AID 961); conditions: LYMP1-003 lymphoblastoid cells, dead-cell protease fluorescence; series mostly up to 92.2 µM; note: nearly all actives have a fitted effect of over 70% in size
Method in brief: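 LYMP1-003 lymphoblastoid, 2500 cells/well, 5 hr settle then 16 hr cpd at 37 C; MultiTox-Fluor reagent 60 min RT; Ex/Em 485/520 dead-cell signal; norm. DMSO = 0%, 15 uM tetraoctylammonium bromide = 100%; Hill AC50.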

[12] = Cell Viability - LYMP1-003 - Assay at 40 hr (AID 964); conditions: LYMP1-003 lymphoblastoid viability; series mostly up to 92.2 µM; note: % is set by controls: 0 for no effect and ±100 for the full control effect; nearly all actives have a fitted effect of over 60% in size
Method in brief: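 This qHTS cytotoxicity screen treats human lymphoblastoid cells (LYMP1-003) with compounds for 40 hr and quantifies cellular ATP via luciferase luminescence.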

[13] = Cell Viability - LYMP2-025 (AID 976); conditions: LYMP2-025 lymphoblastoid cell viability; series mostly up to 92.2 µM;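 note: cells exposed to compound for 24 h at 37 °C; plate controls were DMSO only for no effect and tetraoctylammonium bromide control for full effect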
Method in brief: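 In qHTS format, LYMP2-025 lymphoblastoid cells in complete culture medium received compound for 24 hr; ATP-based CellTiter-Glo signal gave viability, with AC50 derived by Hill equation.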

[14] = Cell Viability - LYMP2-006 (AID 978); conditions: LYMP2-006 lymphoblastoid cell viability, qHTS; series mostly up to 92.2 µM;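 note: cells exposed to compound for 24 hours; % is set by controls: 0 for no effect and ±100 for the full control effect; nearly all actives have a fitted effect of over 60% in size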
Method in brief: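 Cells are seeded at 2500 per well and rested 5 hr at 37 C. Compounds are added across a concentration series for 24 hr at 37 C, after which ATP is quantified by luciferase luminescence.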

[15] = Cell Viability - LYMP2-008 (AID 980); conditions: LYMP2-008 lymphoblastoid cell viability, qHTS; series mostly up to 92.2 µM;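 note: cells exposed to compound for 24 h at 37 °C; % is set by controls: 0 for no effect and ±100 for the full control effect; nearly all actives have a fitted effect of over 60% in size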
Method in brief: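 Acute cytotoxicity is scored as concentration-dependent loss of cellular ATP in a human lymphoblastoid line after 24 hr treatment at 37 C. ATP is quantified by luciferase luminescence.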

[16] = Cell Viability - LYMP1-002 - Assay at 24 hr (AID 993); conditions: LYMP1-002 lymphoblastoid cells viability; series mostly up to 92.2 µM; note: % is set by controls: 0 for no effect and ±100 for the full control effect
Method in brief: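 qHTS, LYMP1-002 lymphoblastoid, 24 h cpd, 37 C, CellTiter-Glo ATP luminescence; AC50 via Hill eq.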

[17] = Cell Viability - LYMP1-002 - Assay at 40 hr (AID 994); conditions: LYMP1-002 lymphoblastoid cell viability; series mostly up to 92.2 µM;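 note: 0% = DMSO only and full inhibition = 92 µM tetraoctylammonium bromide; nearly all actives have a fitted effect of over 60% in size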
Method in brief: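 Viability in the human lymphoblastoid line was measured as intracellular ATP via CellTiter-Glo after 40 hr compound exposure. Tetraoctylammonium bromide served as positive control.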

[18] = qHTS assay for small molecule agonists of retinoid X receptor alpha signaling (AID 588544); conditions: HEK293T RXRa-UAS-bla, beta-lactamase reporter, 18 h; 530 nm emission
[19] = biological target: Tumor necrosis factor (Homo sapiens) (UniProt P01375); experiment: qHTS assay to identify small molecules that stimulate Tumor Necrosis Factor-alpha (TNF-alpha) secretion (AID 651757; active = well fitted curve in the direction sought with a large enough effect in the signal ratio; the % refers to the signal ratio; note: 0% is about no effect); conditions: Human cells, HTRF 665/615 ratio; series mostly up to 92.2 µM
Method in brief: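 Secreted TNF-alpha from compound-treated THP-1 cells (17 hrs, 37 C) was quantified with a homogeneous time-resolved fluorescence antibody assay.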

[20] = qHTS assay for small molecule agonists of the antioxidant response element (ARE) signaling pathway measured by Nrf2-dependant transcriptional activity (AID 720636; active = well fitted curve in the direction sought with a large enough effect in the repeat runs; an effect the other way counts as inactive or inconclusive; note: % of control where 0% means no effect); conditions: ARE-luc HepG2, Nrf2 luciferase reporter, 16 h; series mostly up to 92.4 µM
Method in brief: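 ARE-luc HepG2 cells carrying an Nrf2-responsive luciferase reporter were plated in medium with 1% dialyzed FBS, left 6 hr at 37 C to attach, then exposed to compound for 16 hr. Luciferase luminescence was read after ONE-Glo addition.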

Tumor necrosis factor (Homo sapiens), sequence (P01375 whole entry, looked up): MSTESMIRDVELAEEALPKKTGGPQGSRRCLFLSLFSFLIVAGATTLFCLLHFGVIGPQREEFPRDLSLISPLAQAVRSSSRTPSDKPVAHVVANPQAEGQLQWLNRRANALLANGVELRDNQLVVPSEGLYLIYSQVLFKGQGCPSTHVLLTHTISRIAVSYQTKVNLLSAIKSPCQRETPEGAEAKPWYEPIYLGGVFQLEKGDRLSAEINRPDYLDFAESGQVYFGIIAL

C=CCOC(=O)c1ccccc1N
inactive: Potency [1] > 92 µM | Potency [2] > 92 µM | activity change, negative = cytotoxicity [3] 1.61% | Potency [4] | outcome [5] | outcome [6] | outcome [7] | Potency [8] | Potency [9] | outcome [10] | Potency [11] | Potency [12] | Potency [13] | Potency [14] | Potency [15] | Potency [16] | Potency [17] | outcome [19] | outcome [20]
1.54%: max response [18]

c1ccc2c(c1)CCCC2
-21.1%: max response [18]
inactive: Potency [1] > 92 µM | Potency [2] > 92 µM | activity change, negative = cytotoxicity [3] 9.97% | Potency [4] | outcome [5] | outcome [6] | outcome [7] | Potency [8] | Potency [9] | outcome [10] | Potency [11] | Potency [12] | Potency [13] | Potency [14] | Potency [15] | Potency [16] | Potency [17] | outcome [19] | outcome [20]

Nc1c(Cl)c(Cl)nc(C(=O)O)c1Cl
inactive: Potency [1] > 92 µM | Potency [2] > 92 µM | activity change, negative = cytotoxicity [3] -4.43% | Potency [4] | outcome [5] | outcome [6] | outcome [7] | Potency [8] | Potency [9] | outcome [10] | Potency [11] | Potency [12] | Potency [13] | Potency [14] | Potency [15] | Potency [16] | Potency [17] | outcome [19] | outcome [20]
27.1%: max response [18]

Nc1ccccc1Cl
inactive: Potency [1] > 92 µM | Potency [2] > 92 µM | activity change, negative = cytotoxicity [3] 0.502% | Potency [4] | outcome [5] | outcome [6] | outcome [7] | Potency [8] | Potency [9] | outcome [10] | Potency [11] | Potency [12] | Potency [13] | Potency [14] | Potency [15] | Potency [16] | Potency [17] | outcome [19] | outcome [20]
-4.32%: max response [18]

CC(C)(c1ccccc1)c1ccc(O)cc1
-10.3% and -15.2%: max response [18]
inactive: Potency [1] > 92 µM | Potency [2] > 92 µM | activity change, negative = cytotoxicity [3] -9.3% | Potency [4] | outcome [7] | Potency [8] | Potency [9] | outcome [10] | Potency [11] | Potency [12] | Potency [13] | Potency [14] | Potency [15] | Potency [16] | Potency [17] | outcome [19] | outcome [20]

Cc1ccc2ccccc2c1
inactive: Potency [1] > 92 µM | Potency [2] > 92 µM | activity change, negative = cytotoxicity [3] -3.22% | Potency [4] | outcome [5] | outcome [6] | outcome [7] | Potency [8] | Potency [9] | outcome [10] | Potency [11] | Potency [12] | Potency [13] | Potency [14] | Potency [15] | Potency [16] | Potency [17] | outcome [19] | outcome [20]
-14.7%: max response [18]

C=CCOC(C)=O
-7.26%: max response [18]
inactive: Potency [1] > 92 µM | Potency [2] > 92 µM | activity change, negative = cytotoxicity [3] -14.3% | Potency [4] | outcome [5] | outcome [6] | outcome [7] | Potency [8] | Potency [9] | outcome [10] | Potency [11] | Potency [12] | Potency [13] | Potency [14] | Potency [15] | Potency [16] | Potency [17] | outcome [19] | outcome [20]
